Screens as filed in PubChem.
In the library only some 7.5% were active in any assay of this set; here they are far more common.
SMN2 splice enh: enhancers of SMN2 splice variant expression; actives 2.8% (n = 210,000); HEK293 SMN2-luciferase splicing reporter, luminescence, 30-36 h; Potency, µM (highest dose often 46.1 µM), inactives show at the highest dose activity change, positive = activation, hits mostly activators; also: % of control where 0% means no effect; nearly all actives have a fitted effect of over 55% in size
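HEK293 cells carry an SMN2 minigene-luciferase reporter in which exon 7 inclusion puts luciferase in frame. Cells were seeded at 2000 cells/well, attached for 10-12 hours, then exposed to compounds for 30-36 hours at 37C before ONE-Glo luminescence.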
FLuc modulator: counter-screen for miR-21 project: firefly luciferase inhibitors or activators; P08659; purified FLuc, Km substrates, luminescence inhibition; Potency, µM (doses to about 57.5 µM), inactives show at the highest dose activity change, negative = inhibition, actives largely listed as inhibitors; actives 6.9% (n = 360,000);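 also: plate controls were vehicle for no effect and reference inhibitor for full effect; nearly all actives have a fitted effect of over 55% in size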
Target sequence (P08659 whole entry, looked up): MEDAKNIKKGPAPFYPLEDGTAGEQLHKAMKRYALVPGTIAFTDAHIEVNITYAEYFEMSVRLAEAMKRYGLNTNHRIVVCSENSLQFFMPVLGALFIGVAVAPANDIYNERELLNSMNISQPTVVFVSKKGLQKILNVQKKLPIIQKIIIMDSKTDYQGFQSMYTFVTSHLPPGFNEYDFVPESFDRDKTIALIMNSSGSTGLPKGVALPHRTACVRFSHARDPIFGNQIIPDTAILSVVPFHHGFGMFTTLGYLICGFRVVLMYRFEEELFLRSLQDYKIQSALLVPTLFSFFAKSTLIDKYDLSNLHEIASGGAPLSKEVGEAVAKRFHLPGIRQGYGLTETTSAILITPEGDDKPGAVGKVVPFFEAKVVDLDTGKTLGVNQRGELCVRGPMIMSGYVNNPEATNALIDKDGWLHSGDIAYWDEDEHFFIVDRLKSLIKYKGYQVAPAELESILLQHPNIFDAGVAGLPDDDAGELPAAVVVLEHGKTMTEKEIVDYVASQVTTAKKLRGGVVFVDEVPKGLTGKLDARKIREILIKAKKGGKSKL
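Purified P. pyralis luciferase, 10 nM final, with Km-level 10 uM D-luciferin and 10 uM ATP in 50 mM Tris acetate pH 7.5, 10 mM Mg acetate, 0.01% Tween-20, 0.05% BSA; 6-point qHTS titration about 60 µM downward; luminescence read.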
Rab9 promoter act: activates the Rab9 promoter; Huh7 Rab9 promoter-luciferase reporter, luminescence, 24 h; Potency, µM (series often up to 9.22 µM), inactives show at the top dose activation, negative = inhibition, hits mostly activators; actives 2.8% (n = 320,000); also: % of control where 0% means no effect; nearly all actives have a fitted effect of over 60% in size
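Rab9 promoter-driven luciferase in stably transfected Huh7 cells; 1500 cells/well rested 2 h, exposed to compound in DMSO for 24 h at 37 °C, 5% CO2. Luminescence read 10 min after adding luciferase reagent at ambient temperature.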
NPC1 prom act: activates the NPC1 promoter; Huh7 NPC1 promoter luciferase reporter, 24 h; Potency, µM (series often up to 9.22 µM), for the others: at the highest dose activation, actives largely listed as activators; actives 2.4% (n = 320,000); AID 485313; also: % of control where 0% means no effect; nearly all actives have a fitted effect of over 60% in size
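Huh7 cells stably carrying NPC1 promoter–luciferase, plated in Opti-MEM with 10% FBS for 2 h, were exposed to compound in DMSO for 24 h at 37 °C; luciferase reagent was added for 10 min and luminescence read.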
ELG1 genotox: induces genotoxicity in HEK293T cells with luciferase-tagged ELG1; Potency, µM (top dose mostly 46 µM), without a hit: at the highest dose activity change, positive = activation, usual class: activators; actives 1.3% (n = 330,000); HEK293T ELG1-luciferase reporter, luminescence, 16 h; also: % of control where 0% means no effect; nearly all actives have a fitted effect of over 60% in size
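Screening used a luciferase reporter fused to human ELG1 in HEK293T cells. Luminescence was read on a CCD plate imager after 16 hr exposure and 30 min ONE-Glo incubation.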
The depositor's hits bear a star; [ ] = another dose, or the depositor's remark. Calls follow the shape of the dose curve; as a rule, active = well fitted curve in the direction sought with a large enough effect; inconclusive = small, poorly fitted or top-dose-only effect, or another doubt; inactive = no such curve, though single readings can be large; an effect the other way counts as inactive or inconclusive. Potency is read from the fitted curve at half-maximal effect.

CCOc1ccc(CCNC(=O)c2cnc3sc(N4CCC(C)CC4)nn3c2=O)cc1 was read as FLuc modulator 1%.
COc1ccc(N=C2O/C(=C/c3sc(=S)n(CC4CCCO4)c3O)N=C2C#N)cc1 (stereo not drawn) was read as FLuc modulator 2.4µM*, Rab9 promoter act 7%, NPC1 prom act 13% and ELG1 genotox -8%.
Cc1ccc2nc(-c3ccc(NS(=O)(=O)c4ccccc4)cc3)sc2c1 was read as SMN2 splice enh 3%[1.84 µM], FLuc modulator 13µM*, Rab9 promoter act 13%, NPC1 prom act 15% and ELG1 genotox 7%.
Screening Cc1ccc(-n2c(O)c(/C=N/Nc3ccc(S(=O)(=O)N4CCOCC4)cc3[N+](=O)[O-])c3ccccc3c2=O)c(C)c1 returned SMN2 splice enh -99%, FLuc modulator 24µM*, Rab9 promoter act -15%, NPC1 prom act -7% and ELG1 genotox -14%.
For Cc1nn(-c2ccc(S(=O)(=O)O)cc2)c(O)c1N=Nc1ccc(-c2ccc(N=Nc3ccc4c(S(=O)(=O)O)cc(S(=O)(=O)O)c(N)c4c3O)c(O)c2)cc1O.[Cu].[Cu] the results were SMN2 splice enh -4%[9.22 µM].
`COc1cc(Cl)cc(/C=C/c2ccc3ccccc3n2)c1OC(C)=O` gave SMN2 splice enh 2.5µM*, FLuc modulator 6.7µM*, Rab9 promoter act 2.5µM*, NPC1 prom act 2µM* and ELG1 genotox inconclusive.
`CCC(=O)N1c2ccccc2CC1C(=O)NCc1ccc(CC)cc1` (stereo not drawn) gave FLuc modulator 3%.
Screening Cc1cc2oc(=O)cc(CN3CCCCC3C)c2cc1C (stereo not drawn) returned FLuc modulator 0%, Rab9 promoter act -7%, NPC1 prom act -1% and ELG1 genotox 2%.
For CCN(CC(=O)Nc1c(F)cccc1F)C(=O)c1cc(C)oc1C the results were FLuc modulator 5%, Rab9 promoter act -7%, NPC1 prom act -12% and ELG1 genotox 0%.
Screening O=C(CCCC(=O)OCC(=O)c1cccs1)Nc1ccc(Oc2ccccc2)cc1 returned SMN2 splice enh 5%, FLuc modulator 21µM*, Rab9 promoter act -2%, NPC1 prom act 1% and ELG1 genotox -3%.
`Brc1c(CSc2nc3ccccc3o2)nc2ncccn12` gave SMN2 splice enh 28%, FLuc modulator 15µM*, Rab9 promoter act inconclusive, NPC1 prom act inconclusive and ELG1 genotox inconclusive.
Screening O=[N+]([O-])c1ccccc1N/N=C/c1ccc2c(c1)OCO2 returned SMN2 splice enh 2.8µM*, FLuc modulator 0.48µM*, Rab9 promoter act 0.32µM*, NPC1 prom act 0.5µM* and ELG1 genotox 2.9µM*.
For Cc1[nH]c(C)c(CN(C)C)c1CN(C)C the results were SMN2 splice enh 0%[9.22 µM].
For CCc1ccc(OCCCC(=O)Nc2ccc(S(N)(=O)=O)cc2)cc1 the results were FLuc modulator 5%, Rab9 promoter act -6%, NPC1 prom act -4% and ELG1 genotox -2%.
For Cc1ccc(C)c(OCCn2c(CCNC(=O)C3CCCCC3)nc3ccccc32)c1 the results were SMN2 splice enh 7% and FLuc modulator 2%.
`COc1ccc(-c2cc3nc(N)cc(=O)n3[nH]2)cc1` gave SMN2 splice enh 9% and FLuc modulator -13%.
CC(C)/C=C1\CC/C(=C\c2cccnc2)C1=O was read as SMN2 splice enh -34%, FLuc modulator 17µM*, Rab9 promoter act 1%, NPC1 prom act 3% and ELG1 genotox 2%.
Screening COc1ccc(C(=O)NNC(=O)c2cc3cc(OC)ccc3oc2=O)cc1 returned FLuc modulator 1%, Rab9 promoter act -2%, NPC1 prom act 1% and ELG1 genotox 2%.
Cn1c(/C=C/c2ccccc2)nc2ccccc2c1=O was read as FLuc modulator inconclusive, Rab9 promoter act inconclusive, NPC1 prom act inconclusive and ELG1 genotox 5%.
Screening CCOC(=O)c1oc2ccc(CNCCO)c(Cl)c2c1C returned SMN2 splice enh 24%, FLuc modulator 17µM*, Rab9 promoter act 28%, NPC1 prom act 24% and ELG1 genotox inconclusive.
For COc1ccc(/C(N)=N/OC(=O)c2ccco2)cc1 the results were SMN2 splice enh 6.3µM*, FLuc modulator 0.95µM*, Rab9 promoter act 0.35µM*, NPC1 prom act 0.5µM* and ELG1 genotox 0.46µM*.
For CCOC(=O)C1=CN(Cc2ccco2)S(=O)(=O)NC1c1ccc(C(F)(F)F)cc1 (stereo not drawn) the results were ELG1 genotox 1%.
For COc1ccc(Br)cc1S(=O)(=O)Nc1cc(-c2cn3ccccc3n2)ccc1C the results were SMN2 splice enh -3% and FLuc modulator inconclusive.
O=C(N/N=C/C=C/c1ccccc1)c1cccs1 was read as SMN2 splice enh inconclusive, FLuc modulator 15µM*, Rab9 promoter act 1.8µM*, NPC1 prom act inconclusive and ELG1 genotox 9%.
`O=C(O)COc1ccccc1/C=N/NC(=O)c1ccc(F)cc1` gave SMN2 splice enh -6%, FLuc modulator 9.5µM*, Rab9 promoter act 10%, NPC1 prom act -8% and ELG1 genotox 1%.
For Cc1cc(C)nc(Nc2n[nH]c(C)n2)n1 the results were FLuc modulator -2%, Rab9 promoter act -3%, NPC1 prom act -5% and ELG1 genotox -2%.
O=C(NN=C1CCCCCC1)c1cn(-c2ccccc2)nc1-c1ccccc1 was read as SMN2 splice enh -29%, FLuc modulator 15µM*, Rab9 promoter act 1%, NPC1 prom act -3% and ELG1 genotox 0%.
For COc1ccc(S(=O)(=O)N2CCCC(C(=O)NC3CC3)C2)cc1Cl (stereo not drawn) the results were FLuc modulator 1%, Rab9 promoter act -1%, NPC1 prom act -3% and ELG1 genotox 3%.
For CCOC(=O)c1cc(-c2cc3ccccc3o2)n[nH]1 the results were SMN2 splice enh 18%, FLuc modulator 19µM*, Rab9 promoter act 0%, NPC1 prom act 10% and ELG1 genotox 1%.
`O=C(/C=C/c1cc(Br)ccc1O)c1ccco1` gave FLuc modulator inconclusive, Rab9 promoter act -1%, NPC1 prom act -1% and ELG1 genotox 21%.
Screening N/C(=N\OC(=O)c1ccco1)c1ccc(Br)cc1 returned SMN2 splice enh 20%, FLuc modulator 6.7µM*, Rab9 promoter act inconclusive, NPC1 prom act inconclusive and ELG1 genotox inconclusive.
Screening Cc1ccc(C(=O)N/N=C\c2cccs2)cn1 returned SMN2 splice enh 3%, FLuc modulator 24µM*, Rab9 promoter act 18%, NPC1 prom act 21% and ELG1 genotox -4%.
